# Activity calls are given as the source filed them. Unless noted, no rule for the calls is given here.
# Columns and labels:
# [1] = tested on: XIP peptide (Xip251-270) binding; test: XIP fragment 251-270 binding compounds – biochemical, small-molecule microarray, fluorescence 635/667 nm, 0.1 µg/mL protein, primary screen (AID 1182); details: fluorescent protein binding, 635 nm, higher = more signal, called active from +8 up or from −8 down
# [2] = tested on: XIP peptide (Xip251-270); test: compounds binding XIP fragment 251-270 – biochemical, small-molecule microarray, fluorescence 635/667 nm, 0.5 µg/mL protein, primary screen (AID 1183); details: fluorescence 635 nm, higher = more signal
# [3] = blood-stage malaria parasite viability loss – strain 3D7, DAPI fluorescence, 100 nL, primary screen (AID 1184);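 also: parasites grown inside human red blood cells in medium with human serum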; details: P. falciparum 3D7 growth, 3 d, higher = more signal
# [4] = target: Homeobox protein Hox-A13 (Mus musculus) (UniProt Q62424); test: disruptors of Hoxa13 oligonucleotide interaction – biochemical, fluorescence polarization, labeled oligonucleotide, primary screen (AID 1185); details: Hoxa13:DNA binding, 15 min, higher = more signal, called active from +8 up or from −8 down
# Chain of Homeobox protein Hox-A13 (Mus musculus) (Q62424 whole entry, looked up): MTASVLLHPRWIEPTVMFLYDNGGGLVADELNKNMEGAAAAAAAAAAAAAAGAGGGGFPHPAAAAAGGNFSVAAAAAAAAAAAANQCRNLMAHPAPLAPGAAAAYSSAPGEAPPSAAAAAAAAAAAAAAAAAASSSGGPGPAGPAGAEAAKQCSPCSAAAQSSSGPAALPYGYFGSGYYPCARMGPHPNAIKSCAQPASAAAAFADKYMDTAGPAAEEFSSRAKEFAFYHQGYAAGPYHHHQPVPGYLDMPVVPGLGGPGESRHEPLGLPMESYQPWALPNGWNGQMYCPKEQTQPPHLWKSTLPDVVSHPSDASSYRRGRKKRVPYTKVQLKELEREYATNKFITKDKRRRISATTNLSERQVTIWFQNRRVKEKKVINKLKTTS
# [5] = blockers of DNA damage checkpoint Chk1 activation – imaging, HeLa, hydroxyurea, phospho-Chk1 antibody, percent positive cells, primary screen (AID 1186); details: hydroxyurea-induced phospho-Chk1 immunofluorescence imaging, higher = more signal
# [6] = blockers of DNA damage checkpoint Chk1 activation – imaging, HeLa, hydroxyurea, phospho-Chk1 nuclear intensity, primary screen (AID 1187); details: hydroxyurea-induced phospho-Chk1 immunofluorescence imaging, higher = more signal
SMILES,composite z-score [1],composite z-score [2],z-score [3],z-score [4],z-score [5],z-score [6]
CO[C@H]1O[C@H](CO)[C@@H](OC(=O)Nc2ccccc2-c2ccccc2)[C@H](OC(=O)Nc2ccccc2-c2ccccc2)[C@H]1OC(=O)Nc1ccccc1-c1ccccc1,0.0163 (inactive),0.861,-1.06,-2.05 (inactive),-0.0075 (inactive),0.618 (inactive)
Cc1ccc(S[C@]2(C(=O)NCC(F)(F)F)CC(=O)N(C3Cc4ccccc4C3)[C@@H]2c2ccc(CO)cc2I)cc1,0.448 (inactive),-0.273,0.178,-2.85 (inactive),0.0501 (inactive),0.637 (inactive)
[N-]=[N+]=NCc1ccccc1C[C@]1(C(=O)NCCN2CCOCC2)N=C(c2ccc(OCCCO)cc2)O[C@H]1c1ccccc1CN=[N+]=[N-],3.06 (inactive),0.578,-2.67,-2.59 (inactive),-0.26 (inactive),-0.787 (inactive)
CN1C(=O)C2C(C1=O)C1C=C(c3ccc(CO)cc3)C2C(C2CC2)N1Cc1cc2c(cc1Br)OCO2 (stereo not given),2.71 (inactive),0.832,-2.16,-4.5 (inactive),-0.369 (inactive),-0.327 (inactive)
O=C1C2C=CC(C(O)c3cccc4ccccc34)N(n3cnnc3)C2C(=O)N1Cc1ccccc1 (stereo not given),-0.0195 (inactive),-0.633,-0.206,-1.86 (inactive),0.993 (inactive),-0.055 (inactive)
O=C1O[C@@H](c2ccccc2)[C@@H](c2ccccc2)N2[C@@H](c3ccc(O)cc3)[C@]3(C(=O)Nc4ccccc43)[C@@H](C(=O)NC[C@H](O)c3ccccc3)[C@H]12,0.737 (inactive),0.232,1.15,-5.08 (inactive),-0.0877 (inactive),-0.173 (inactive)
CCCCN1CC=CC23O[C@@H]4/C=C\CCCOC(=O)C4[C@H]2C(=O)N(C(C)CO)[C@@H]3C1=O (stereo not given in full),0.502 (inactive),-0.269,0.494,-4.24 (inactive),0.166 (inactive),0.711 (inactive)
C=CCN1Cc2ccccc2C[C@]2(N=C(c3ccc(OCCCO)cc3)O[C@@H]2c2ccccc2)C1=O,1.27 (inactive),0.824,-2.31,-3.62 (inactive),-0.802 (inactive),-0.978 (inactive)
CC(=O)N1Cc2ccccc2C[C@@]2(N=C(c3ccc(OCCCO)cc3)O[C@H]2c2ccccc2)C1=O,1.11 (inactive),0.887,-2.24,-3.3 (inactive),-0.662 (inactive),-0.681 (inactive)
COCCOC(=O)N1C(=O)[C@@]2(c3cc(C#Cc4ccc(OC)cc4)ccc31)[C@H](c1ccc(OCCO)cc1)N1[C@H](c3ccccc3)[C@H](c3ccccc3)OC(=O)[C@H]1[C@@H]2C(=O)N1CCc2cc(OC)c(OC)cc2C1,0.179 (inactive),0.592,-1.85,3.38 (inactive),-0.329 (inactive),-0.456 (inactive)
CCCC[C@@H]1C[C@H]1[C@@H](NC(=O)c1ccccc1)c1ccccc1,-0.33 (inactive),-0.302,0.328,-1.46 (inactive),0.072 (inactive),-0.0583 (inactive)
O=C1C[C@@](C(=O)O)(c2ccc([N+](=O)[O-])cc2)[C@@H](c2ccc(CO)cc2I)N1C1CCCCC1,-0.183 (inactive),0.553,-2.01,-6.2 (inactive),-0.195 (inactive),0.201 (inactive)
C#C[C@H]1Oc2ccccc2S(=O)(=O)N2CCC[C@@H]12,-0.267 (inactive),-0.286,0.562,-1.15 (inactive),0.528 (inactive),0.526 (inactive)
COCC1=C([C@H](O)CCc2ccccc2)[C@H](CO)[C@@H]2C(=O)N(Cc3ccccc3)C(=O)[C@@H]2C1,-0.0534 (inactive),0.155,-0.54,-5.17 (inactive),-0.955 (inactive),-0.946 (inactive)
COc1ccc([Si](C)(C)[C@H]2[C@H](CCO)O[C@@]3(C(=O)N(Cc4cccc(N5C(=O)c6cccc7cccc5c67)c4)c4ccccc43)[C@@H]2C)cc1,0.834 (inactive),0.512,-2.82,-1.61 (inactive),-0.283 (inactive),-0.304 (inactive)
CC1CC/C=C\[C@H]2OC34C=CCN(CCN5CCOCC5)C(=O)[C@H]3N(CCCCCO)C(=O)[C@@H]4C2C(=O)O1 (stereo not given in full),-0.173 (inactive),-1.32,-0.143,-5.32 (inactive),-0.0913 (inactive),-0.364 (inactive)
O=C1O[C@@H](c2ccccc2)[C@@H](c2ccccc2)N2[C@@H](c3ccc(O)cc3)[C@]3(C(=O)Nc4ccc(C#CCCO)cc43)[C@@H](C(=O)O)[C@H]12,0.665 (inactive),0.785,-0.63,-4.56 (inactive),0.0686 (inactive),0.632 (inactive)
C=CCNC(=O)[C@H]1[C@@H]2C(=O)O[C@@H](c3ccccc3)[C@@H](c3ccccc3)N2[C@@H](c2ccc(OCCO)cc2)[C@]12C(=O)N(C(=O)OCCOC)c1ccc(C#CC3(O)CCCCCC3)cc12,0.404 (inactive),0.735,-1.91,-0.675 (inactive),-0.124 (inactive),-0.0954 (inactive)

SMILES,composite z-score [1],composite z-score [2],z-score [3],z-score [4],z-score [5],z-score [6]
O=C1C2C=CC(C(O)c3ccccn3)N(Nc3ccccc3F)C2C(=O)N1c1ccccc1 (stereo not given),-0.035 (inactive),0.796,-0.0664,-2.54 (inactive),-0.0045 (inactive),-0.176 (inactive)
O=c1cccc(-c2cccc3ccccc23)o1,-0.738 (inactive),0.454,-0.796,-1.69 (inactive),-0.715 (inactive),-1.06 (inactive)
COCCOC(=O)N1C(=O)[C@@]2(c3cc(C#CC4(O)CCCCCC4)ccc31)[C@H](c1ccc(O)cc1)N1[C@H](c3ccccc3)[C@H](c3ccccc3)OC(=O)[C@H]1[C@@H]2C(=O)N1CCc2cc(OC)c(OC)cc2C1,-0.455 (inactive),0.839,0.0635,-0.954 (inactive),-0.404 (inactive),-0.466 (inactive)
CS(=O)(=O)CCOC(=O)C1=CC(c2ccc(CO)cc2)=CC(c2cccs2)N(Cc2cccc(OC(F)(F)F)c2)C=C1C(=O)OCCS(C)(=O)=O (stereo not given),0.276 (inactive),0.514,-2.5,-4.18 (inactive),0.552 (inactive),0.377 (inactive)
COc1cc(NN2C(C(O)c3ccccc3)C=CC3C(=O)N(c4ccccc4)C(=O)C32)cc(OC)c1OC (stereo not given),0.396 (inactive),0.774,-0.634,-4.58 (inactive),0.124 (inactive),-0.0995 (inactive)
O=C1C2C=CC(C(O)C3CC=CCC3)N(n3cnnc3)C2C(=O)N1Cc1ccccc1 (stereo not given),0.887 (inactive),-0.0517,0.017,-3.36 (inactive),0.518 (inactive),-0.603 (inactive)
CC(C)N1C(=O)c2ccccc2[C@](C)(C(=O)NCCCN(C)C)[C@@H]1c1ccc(CO)cc1,0.289 (inactive),0.431,0.191,-1.73 (inactive),0.0165 (inactive),0.149 (inactive)
Cc1ccc(S[C@]2(C(=O)NCCN3CCOCC3)CC(=O)N(C3CCCCC3)[C@@H]2c2ccc(CO)cc2)cc1,-0.202 (inactive),0.886,-0.75,-4 (inactive),-0.0334 (inactive),0.206 (inactive)
C[C@]1(C(=O)NCC(F)(F)F)c2ccccc2C(=O)N(Cc2cc(F)cc(C(F)(F)F)c2)[C@H]1c1ccc(CO)cc1,0.362 (inactive),0.473,-1.31,-3.68 (inactive),0.305 (inactive),0.388 (inactive)
C=CCOC(=O)[C@H]1[C@@H]2C(=O)O[C@@H](c3ccccc3)[C@@H](c3ccccc3)N2[C@@H](c2ccc(OCCOC(=O)[C@@H]3C[C@@H]4C(=O)NCC(=O)N4[C@@H]3c3ccc(O)cc3)cc2)[C@]12C(=O)Nc1ccc(I)cc12,0.2 (inactive),0.825,-1.11,0.274 (inactive),0.147 (inactive),0.192 (inactive)
Cn1c2c(c3ccccc31)C(=O)C1NC2C=CC1(C)C(=O)OCc1ccccc1 (stereo not given),-0.605 (inactive),-0.416,-0.502,-3.9 (inactive),-0.3 (inactive),-0.512 (inactive)
Cc1ccc(F)cc1S(=O)(=O)N[C@@H]1CCN(Cc2ccc(C(F)(F)F)cc2)C1,0.0254 (inactive),-0.496,-0.433,-5.99 (inactive),-0.619 (inactive),-0.441 (inactive)
O=C(NCc1ccccc1)[C@@H]1c2ccccc2C(=O)N(C2CCCCC2)[C@H]1c1ccc(CO)cc1,0.81 (inactive),0.732,-0.667,-2.81 (inactive),-0.13 (inactive),-0.296 (inactive)
C=C[C@@H](C)[C@@H](OC(=O)Nc1ccc(OC)cc1)c1ccc(O)c2ccccc12,1.36 (inactive),-0.0477,-1.65,-3.38 (inactive),0.453 (inactive),0.196 (inactive)
Cc1ccccc1/C=C/C=O,0.958 (inactive),0.532,-0.198,-0.848 (inactive),0.133 (inactive),0.0525 (inactive)
C=C(C(=O)CC[C@@H](OC(C)=O)c1ccc(OCCO)cc1)C(C)C,0.564 (inactive),0.101,-1.42,-3.67 (inactive),0.598 (inactive),0.147 (inactive)
C=CC[C@]1(C(=O)O)N=C(c2ccc(OCCCO)cc2)O[C@H]1c1ccccc1CN=[N+]=[N-],1 (inactive),-0.76,0.797,-5.35 (inactive),0.341 (inactive),-0.0268 (inactive)
